Among all 52,000 compounds or so, about 1,700 (3.3%) were called active. Cut-off read from the data, not from the text of the source: active = survival mostly below about 52% (no sharp cut-off); inactive = mostly above about 56%. This excerpt belongs to a sample that is enriched for actives.
System: Wild type
Assay: S. aureus survival, RN4220 and DeltatarO strains – OD600, teichoic acid synthesis inhibitors, primary screen (AID 463173)
Conditions: S. aureus RN4220 wild type/DeltatarO growth, OD600, 18 h, active compounds read low, screened at 18.75 µg/mL (by protocol)

Row | SMILES | survival
1 | CCOC(=O)c1cnc(-c2ccccc2)nc1Nc1ccc(C)cc1 | 111% (inactive)
2 | Cc1ccc(C(=O)Nc2nnc(S(=O)(=O)N3c4ccccc4CC3C)s2)cc1 (centres undefined) | 38% (inactive)
3 | Cc1cc(C)c2sc(N3CCN(C(=O)c4ccc(N(C)C)cc4)CC3)nc2c1 | 136% (inactive)
4 | Cc1ccc(C)c(N2CCN(c3nc4ccc(C(=O)c5ccccc5)cc4n4cnnc34)CC2)c1 | 100% (inactive)
5 | O=S(=O)(NCCc1csc2nc(-c3ccc(Cl)cc3)nn12)c1cccs1 | 72% (inactive)
6 | CCNC(=O)c1c(C)oc2ncn(C)c(=O)c12 | 119% (inactive)
7 | CCOC(=O)N1CCN(C(=O)CN(c2cccc(Cl)c2)S(=O)(=O)c2ccccc2)CC1 | 63% (inactive)
8 | Cc1ccc(OC(C)C(=O)Nc2nonc2-c2ccc(Br)cc2)cc1C (centres undefined) | 72% (inactive)
9 | Clc1ccc2[nH]c3nc4ccccc4nc3c2c1 | 104% (inactive)
10 | O=C1c2ccccc2C(=O)N1COc1cccc2cccnc12 | 101% (inactive)
11 | CCOc1ccc(Cn2c(=O)oc3ccccc32)cc1 | 114% (inactive)
12 | COC(=O)c1c(NC(=O)CCCOc2ccc(C(C)(C)C)cc2)sc2c1CCC(C)C2 (centres undefined) | 30% (inactive)
13 | COc1cccc(NS(=O)(=O)c2ccc3[nH]cc(C(=O)NC4CCCCC4)c(=O)c3c2)c1 | 50% (inactive)
14 | COc1ccc(-c2noc(CN(C(=O)C(C)Oc3ccc(C)cc3)C(C)C)n2)cc1 (centres undefined) | 77% (inactive)
15 | COc1cc(OC)c(NC(=O)CN(C)S(=O)(=O)c2ccc3c(c2)CCCC(=O)N3)cc1Cl | 1% (active)
16 | COc1cccc(CNC(=O)CSc2n[nH]c(-c3ccccc3Cl)n2)c1 | 75% (inactive)
17 | CCn1c(SCC#N)nnc1-c1ccc(S(=O)(=O)N2CCCC2)cc1 | 100% (inactive)
18 | Cc1ccc(C(=O)CC2(O)C(=O)N(Cc3ccccc3F)c3ccccc32)cc1 (centres undefined) | 71% (inactive)
19 | Cc1ccc(N2CC(c3nc4ccccc4n3CCC3CCCCC3)CC2=O)cc1 (centres undefined) | 80% (inactive)
20 | Cc1ccc(-n2ncc3c(Nc4ccc(Oc5ccccc5)cc4)ncnc32)cc1 | 74% (inactive)

Row | SMILES | survival
21 | COc1ccc(OCc2nc3ccccc3n2Cc2ccc(C(C)(C)C)cc2)cc1 | 0% (active)
22 | Cc1cc(N2CCC(C)CC2)nc2ccc(NC(=O)/C=C/c3cccc(Cl)c3)cc12 | 69% (inactive)
23 | O=C(CN(C1CCCCC1)S(=O)(=O)c1ccccc1)N1CCCCC1 | 101% (inactive)
24 | COc1cc(OC)c(Nc2c3c(nc4nc(-c5cccs5)nn24)CCCC3)cc1Cl | 85% (inactive)
25 | Nc1ccc(N2CCN(c3ncc(C(F)(F)F)cc3Cl)CC2)c(C(F)(F)F)c1 | -14% (active)
26 | Cc1ccc(NC(=O)C2(c3cccs3)CCOCC2)cc1Cl | 75% (inactive)
27 | CCOc1ccc(-c2cnc(NCc3ccc(C(F)(F)F)cc3)n2C)cc1 | -12% (active)
28 | CN(C)C(=O)CN(C#N)c1nc(Cl)nc(N(C)C)n1 | 110% (inactive)
29 | COc1ccc(-n2cc(-c3ccccc3)nc2SCC(=O)Nc2ccccc2)cc1Cl | 71% (inactive)
30 | CCOc1ccccc1NC(=O)CCn1nc(C)c(S(=O)(=O)N2CCCCC2)c1C | 76% (inactive)
31 | O=C(CSc1nc2cc3ccccc3cc2[nH]1)Nc1ccc(F)cc1 | 76% (inactive)
32 | Cc1cc(C)n(-c2nc3ccccc3nc2Nc2cc(Cl)ccc2C)n1 | 131% (inactive)
33 | O=C(c1ccc2c(c1)N(Cc1cccc(Cl)c1)C(=O)c1ccccc1S2)N1CCOCC1 | 99% (inactive)
34 | CSc1ccc(CCNC(=O)c2c(C)oc3ncn(C)c(=O)c23)cc1 | -4% (active)
35 | Cc1cccn2c(=O)cc(COc3ccc(NC(=O)COc4ccc(F)cc4)cc3)nc12 | 69% (inactive)
36 | O=C(CN1C(=O)C2(SCC(=O)N2c2ccccc2)c2ccccc21)NCc1ccccc1Cl (centres undefined) | 97% (inactive)
37 | COc1ccc(C(=O)Nc2cccc(C(=O)OCc3cc(=O)n4nc(C5CC5)sc4n3)c2)cc1 | 111% (inactive)
38 | COC(=O)c1ccccc1NC(=O)c1ccc(-c2nc(COc3ccccc3)c(C)o2)cc1 | 135% (inactive)
39 | CCCCN1CC(c2nc3ccccc3n2CCCCOc2ccc(C)cc2C)CC1=O (centres undefined) | -5% (active)
40 | Cc1nc2nc(NC(=O)c3ccc(Cl)cc3)[nH]n2c(=O)c1Cc1ccccc1 | 93% (inactive)

Row | SMILES | survival
41 | COC(=O)C(NC(=O)CCc1c(C)nc2cc(-c3cccc(F)c3)nn2c1C)C(C)C (centres undefined) | 80% (inactive)
42 | Nc1ccc(-c2ccc(N)cc2C(F)(F)F)c(C(F)(F)F)c1 | 117% (inactive)
43 | CC(=O)c1sc(NC(=O)c2c(-c3ccccc3)c(-c3ccccc3)nn(C)c2=O)nc1C | 54% (inactive)
44 | CCn1ccc2cc(S(=O)(=O)N3CCC(C(=O)NCc4ccc(OC)cc4)CC3)ccc21 | -3% (active)
45 | CN1C(=O)C(CC(=O)NCC2CCCCC2)SC1=Nc1ccccc1 (centres undefined) | 99% (inactive)
46 | COc1cccc(NC(c2nnc(-c3ccccc3)o2)c2ccc(F)cc2Cl)c1 (centres undefined) | 56% (inactive)
47 | Cc1ccc(C(=O)Nc2nnc(SCc3cc(=O)c4c(C)ccc(C)c4[nH]3)s2)cc1 | 93% (inactive)
48 | CCOc1ccc(CCNC(=O)Cn2ncc3c(=O)oc4ccc(C)cc4c32)cc1 | 80% (inactive)
49 | Cc1nc(Nc2ccc(Cl)cc2)cc(-c2ccccc2)n1 | -2% (active)
50 | COc1ccc(CCNC(=O)c2ccc3nc(CCc4ccccc4)oc3c2)cc1OC | 10% (active)
51 | CCc1ccccc1Nc1nc2ccccc2n2cnnc12 | 147% (inactive)
52 | Cc1ccc(CN2C(=O)CN(C3CCC(C)CC3)C(=O)C2c2ccc(F)cc2)cc1 (centres undefined) | 119% (inactive)
53 | CCC(C)NC(=O)c1c(C)oc2nc(C)nc(N3CCOCC3)c12 (centres undefined) | 88% (inactive)
54 | COc1ccc(N2CC(NC(=O)c3ccc(OC(C)C)cc3)CC2=O)cc1 (centres undefined) | -2% (active)
55 | Clc1ccccc1C(c1nnnn1Cc1ccco1)N1CCN(Cc2ccco2)CC1 (centres undefined) | 111% (inactive)
56 | CCc1ccc(NC(=O)CC2C(=O)N(c3ccccc3)C(=O)N2C(C)C)cc1 (centres undefined) | -6% (active)
57 | COC(=O)c1ccc2c(=O)n(CCCCCC(=O)N3CCN(c4cccc(C)c4C)CC3)c(=O)[nH]c2c1 | 97% (inactive)
58 | CC(C)Cc1nn2c(=O)cc(COC(=O)c3ccc(NC(=O)c4cccs4)cc3)nc2s1 | 127% (inactive)
59 | O=C(Nc1cccc(F)c1)c1cnc2sc(N3CCCC3)nn2c1=O | 74% (inactive)
